Only some compounds are listed: those with a hit (about 1.1% of all), similar ones and a draw of the others.
BJeLR lethal – MLPCN primary cell-based screen for lethality selective to Ras in HRASV12 cells; BJeLR (HRASV12) viability, CellTiter-Glo ATP luminescence, 48 h; inhibition, % (no concentration beside the values); 300,000 tested, 0.17% active; AID 1554, 2009; in the data active = inhibition above about 50%
VHR inh abs – VHR1 phosphatase inhibitors, primary screen, biochemical, absorbance, uHTS; recombinant VHR phosphatase, pNPP absorbance; 290,000 tested, 0.52% active; AID 1654, 2009; inhibition, % at 13.3 µM; in the data active = inhibition above about 50%
Target sequence (P51452 whole entry, looked up): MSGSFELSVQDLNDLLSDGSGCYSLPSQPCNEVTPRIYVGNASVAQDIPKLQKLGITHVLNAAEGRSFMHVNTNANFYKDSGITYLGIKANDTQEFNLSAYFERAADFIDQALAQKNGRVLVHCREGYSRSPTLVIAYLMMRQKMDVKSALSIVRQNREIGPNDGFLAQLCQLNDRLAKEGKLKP
SARS 3CLpro inh – SARS-CoV 3CLpro protease inhibitors, primary screen, biochemical, quenched FRET; Replicase polyprotein 1ab (Severe acute respiratory syndrome coronavirus), P0C6X7; recombinant SARS-CoV 3CLpro, quenched FRET peptide cleavage; inhibition, % at 6 µM; 290,000 tested, 0.14% active; in the data active = inhibition above about 12%
PrPC surface inh – inhibitors of human cell surface prion protein PrPC, primary screen, cell-based, TR-FRET; inhibition, % at 13.8 µM; TR-FRET read-out; Major prion protein (Homo sapiens), P04156; AID 720596, 2013; 370,000 tested, 0.43% active; in the data active = inhibition above about 24%; also: 0% = median of the test wells and 100% = reference compound wells
PrPC TRFRET cf – confirmation of inhibitors of cell surface human prion protein, confirmation, cell-based, TR-FRET. shares compounds with PrPC surface inh. cell surface PrPC level. inhibition, % at 13.8 µM. 1,500 tested, 65% active. AID 743200, 2013; in the data active = inhibition above about 25%
LD9 cytotox – cytotoxicity in LD9 cells, cytotoxicity control for cell surface PrPc inhibitor project, cell-based, luminescence, high throughput. inhibition, % at 13.8 µM. shares compounds with PrPC surface inh. luminescence viability. 1,500 tested, 29% active; in the data active = inhibition above about 9.5%
Numbers without * were called inactive; ! = a repeat was not active.

How did CC1(C(=O)NS(=O)(=O)c2cccc(Cl)c2)CCN1C(=O)C1CCCCC1 (stereo unspecified) do in these assays?
PrPC surface inh: -3.1

What do the screens show for `S=c1[nH]nc(-c2n[nH]c3c2CCC3)n1N=Cc1c[nH]c2ccccc12`?
PrPC surface inh: 6.1

How did Cc1ccc2[nH]c3c(N4CCN(Cc5ccc6c(c5)OCO6)CC4)ncnc3c2c1 do in these assays?
VHR inh abs: 25.6; SARS 3CLpro inh: 2.5; PrPC surface inh: 6.4

What do the screens show for `O=c1[nH]c(CN2CCN(c3ccc(O)cc3)CC2)nc2scc(-c3ccc(Cl)cc3)c12`?
BJeLR lethal: 29.7; VHR inh abs: 47.1; SARS 3CLpro inh: 6.1; PrPC surface inh: 25.5*; PrPC TRFRET cf: 38.6*; LD9 cytotox: 12.9*

Results for O=C(CCc1nc2ccccc2c(=O)[nH]1)N1CCN(C/C=C/c2ccccc2)CC1 ?
BJeLR lethal: 10.0; VHR inh abs: 6.7; SARS 3CLpro inh: -2.0; PrPC surface inh: 11.2

How did CC(C)c1nc(SCC(=O)Nc2ccc(N(C)C)cc2)c2ccccc2n1 do in these assays?
BJeLR lethal: -2.1; VHR inh abs: 36.4; SARS 3CLpro inh: -4.1; PrPC surface inh: 79.0*; PrPC TRFRET cf: 93.3*; LD9 cytotox: -5.1

What do the screens show for `CC(=O)NC(=S)Nc1ccc(NC(=O)COc2ccc(Cl)cc2)cc1`?
BJeLR lethal: -12.0; VHR inh abs: 17.5; SARS 3CLpro inh: 1.7; PrPC surface inh: 41.5*; PrPC TRFRET cf: 11.5; LD9 cytotox: -5.3

What do the screens show for `COC(=O)[C@]12C[C@H](CC(=O)NCc3cccc4ccccc34)C(=O)N(Cc3ccccc3)C1=C[C@H](C(C)C)O[C@@H]2C1CC1`?
PrPC surface inh: 1.6

Results for CCN1/C(=C/C=C/c2oc3ccc(-c4ccccc4)cc3[n+]2CC)Oc2ccc(-c3ccccc3)cc21 ?
BJeLR lethal: 79.7*; VHR inh abs: 6.5; SARS 3CLpro inh: -164.5; PrPC surface inh: 43.4*; PrPC TRFRET cf: 56.2*; LD9 cytotox: 63.9*

What do the screens show for `CC(C)c1oc(=O)cc2c1[C@@H](O)[C@H]1OC(=O)[C@@]3(C)CC[C@@H](O)[C@@]2(C)C13` (stereo partly specified)?
BJeLR lethal: -11.0; VHR inh abs: 8.6; SARS 3CLpro inh: -2.9; PrPC surface inh: 61.7*; PrPC TRFRET cf: 52.2*; LD9 cytotox: 13.0*

How did CC1=Nc2ccc(C)cc2/C1=C/c1c(N)n2oc(C)cc2nc1=O do in these assays?
BJeLR lethal: -0.5; VHR inh abs: 0.4; SARS 3CLpro inh: -0.2; PrPC surface inh: 45.6*!; PrPC TRFRET cf: 15.8; LD9 cytotox: -5.2

How did CN(CC(=O)Nc1cccc(F)c1)C(=O)/C=C/c1cn(Cc2ccccc2)nc1-c1cccnc1 do in these assays?
BJeLR lethal: 1.8; PrPC surface inh: 0.0

What do the screens show for `OC(CN1C2=NCCCN2c2ccccc21)c1ccc2c(c1)OCO2` (stereo unspecified)?
BJeLR lethal: 14.3; VHR inh abs: 3.0; SARS 3CLpro inh: 2.8; PrPC surface inh: -7.4

Results for O=S(c1ccc2ccccc2c1)c1cnns1 (stereo unspecified) ?
VHR inh abs: 17.8; SARS 3CLpro inh: 1.2; PrPC surface inh: 34.2*; PrPC TRFRET cf: 6.0; LD9 cytotox: 76.3*

Results for CC(=NCc1cccnc1)c1c(O)n(-c2ccc(C)cc2)c(=O)[nH]c1=O ?
BJeLR lethal: 1.2; VHR inh abs: 35.9; SARS 3CLpro inh: 0.8; PrPC surface inh: 85.0*; PrPC TRFRET cf: 65.2*; LD9 cytotox: -2.7

How did CN(C)C(=O)CSc1ncnc2scc(-c3ccccc3)c12 do in these assays?
BJeLR lethal: -0.8; VHR inh abs: 3.6; SARS 3CLpro inh: 2.1; PrPC surface inh: 5.1

What do the screens show for `S=c1nc(Cc2ccccc2)[nH]c2ccccc12`?
BJeLR lethal: -9.4; VHR inh abs: 34.4; SARS 3CLpro inh: -1.7; PrPC surface inh: 31.2*; PrPC TRFRET cf: 26.3*; LD9 cytotox: -4.3

What do the screens show for `COc1ccc(C(=O)N/C(=C\c2cn(S(=O)(=O)N(C)C)c3ccccc23)C(=O)N2CCOCC2)cc1`?
BJeLR lethal: -6.2; VHR inh abs: 45.8; SARS 3CLpro inh: -4.4; PrPC surface inh: -2.9

What do the screens show for `Cc1cncc(NCc2cccc(Cl)c2)n1`?
PrPC surface inh: 6.6

Results for Cc1ccc2nc(-c3ccc(CN4CCC5(CC4)CNc4ccccc45)cc3)c(-c3ccccc3)nc2c1 ?
PrPC surface inh: 6.2

Results for Cc1ccc(NC(=O)c2cc(S(=O)(=O)N(C)C)ccc2N2CCCC2)cc1F ?
BJeLR lethal: -1.5; VHR inh abs: 20.8; SARS 3CLpro inh: 1.5; PrPC surface inh: 62.8*; PrPC TRFRET cf: 54.5*; LD9 cytotox: -5.6
